Shown are actives, neighbours in structure and some others; about 1.5% of the full set was active somewhere.
ARNT TACC3 PPI: disrupts binding between human ARNT and TACC3; Q9Y6A5; AlphaScreen His-ARNT PAS-B/GST-TACC3 binding, luminescence; TACC3 fragment carries E629A point mutation; inhibition, % at 9.99 µM; actives 0.66% (n = 390,000);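 active = mean inhibition of replicates at least 50% and at least half of replicates each reaching 50%; inconclusive = half or more replicates reach 50% but mean below 50%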;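 also: 0% = complete ARNT plus TACC3 wells and 100% = ARNT alone without TACC3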
Rin1-Abl PPI inh: inhibitors of human Rin1-Abl protein interaction; P00519+Q13671; TR-FRET Rin1/Abl binding, biochemical; inhibition, % at 7.35 µM; actives 0.4% (n = 360,000); AID 588664; in the data active = inhibition above about 5%, passing the limit was not always enough
sPLA2-III inh: Inhibits HGIII-sPLA2 liposome hydrolysis, primary screen; Q9NZ20; QFRET BODIPY PC-A2 liposome hydrolysis, fluorescence; inhibition, % at 12.2 µM; actives 0.56% (n = 370,000);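 active = inhibition above mean plus 3 SD of compounds lying within the high and low control bounds, cut at about 19% in these data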;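 also: 0% = median of test compound wells and 100% = no enzyme DMSO wells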
Target sequence (Q9NZ20 whole entry, looked up): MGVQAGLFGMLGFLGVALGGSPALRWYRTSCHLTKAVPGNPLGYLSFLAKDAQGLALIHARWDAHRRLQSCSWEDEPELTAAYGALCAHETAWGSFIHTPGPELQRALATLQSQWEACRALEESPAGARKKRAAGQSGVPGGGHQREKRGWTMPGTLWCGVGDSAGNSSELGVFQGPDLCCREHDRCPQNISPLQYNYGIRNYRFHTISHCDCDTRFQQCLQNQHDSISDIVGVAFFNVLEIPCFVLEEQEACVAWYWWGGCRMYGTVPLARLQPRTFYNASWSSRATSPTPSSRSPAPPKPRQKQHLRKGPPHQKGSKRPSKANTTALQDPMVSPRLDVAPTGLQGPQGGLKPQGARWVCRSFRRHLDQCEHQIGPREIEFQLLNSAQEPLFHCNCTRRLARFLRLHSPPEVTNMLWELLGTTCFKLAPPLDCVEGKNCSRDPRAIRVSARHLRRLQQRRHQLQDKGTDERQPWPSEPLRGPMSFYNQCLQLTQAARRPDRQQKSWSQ
AI-2 QS modul: Vibrio harveyi AI-2 quorum sensing modulation | Vibrio harveyi JMH597 AI-2 luminescence/OD600 ratio, 9 h; stronger effect = lower value; strain lacks LuxN and CqsS sensors; 0 = neutral-control median | actives 0.4% (n = 300,000) | activity change, % at 7.5 µM; in the data active = activity change below about -75%, passing the limit was not always enough; inconclusive = no clear call, values can overlap the other calls;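 also: luminescence divided by OD600 gain over 9 h not by final OD600 alone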
JMH597 growth: retest: blocks Vibrio harveyi JMH597 growth; shares compounds with AI-2 QS modul; OD600 absorbance, 9 h; lacks LuxN and CqsS sensors; growth inhibition, % at 7.5 µM; actives 1% (n = 750);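 active = every replicate shows growth inhibition above 50%; inconclusive = at least half, but not all, replicates pass that cutoff; inactive = fewer than half of replicates pass it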
BB721 lum counter: retest counter-screen: luminescence loss in constitutive-on quorum sensing strain BB721 | AID 2727 | shares compounds with AI-2 QS modul | inhibition, % at 7.5 µM | Vibrio harveyi BB721 luminescence, 9 h | actives 95% (n = 750);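 active = inhibition above about 80% in every replicate, not just on average, limit read from the data; inconclusive = at least half of replicates past the limit, but not all; inactive = fewer than half of replicates past the limit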
BB721 growth rt: retest: inhibitors of Vibrio harveyi BB721 growth | shares compounds with AI-2 QS modul | OD600 absorbance, 9 h | growth inhibition, % at 7.5 µM | actives 3% (n = 750) | AID 2728;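 active = every replicate shows growth inhibition above 50%; inconclusive = at least half but not all replicates above 50% inhibition; inactive = under half of replicates above 50% inhibition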
JMH597 AI-2 mod: Vibrio harveyi AI-2 signaling luminescence modulation – JMH597 strain, confirmation; actives 97% (n = 750); Vibrio harveyi JMH597 AI-2 quorum sensing luminescence, 9 h; luxN and CqsS knockout, AI-2 only; inhibition, % at 7.5 µM; shares compounds with AI-2 QS modul;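 active = every replicate shows more than 75% inhibition of signal versus neutral control wells; inconclusive = half to three quarters of replicates exceed 75% inhibition; inactive = fewer than half of replicates exceed 75% inhibition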
Starred values were filed as active, the others as inactive.

What do the screens show for `C[C@@H]1CN([C@@H](C)CO)C(=O)c2cc(NC(=O)C3CCCCC3)ccc2O[C@@H](C)CCCCO[C@H]1CN(C)Cc1ccccc1`?
ARNT TACC3 PPI: 3.2

Results for Oc1cc(Nc2ccccc2)cc2cccnc12 ?
ARNT TACC3 PPI: 65.8*; Rin1-Abl PPI inh: -0.9; sPLA2-III inh: 9.0

Results for Cc1ccc(/C=N/n2c(-c3ccccn3)n[nH]c2=S)o1 ?
ARNT TACC3 PPI: 91.4*; Rin1-Abl PPI inh: -2.8; sPLA2-III inh: -2.3; AI-2 QS modul: 17.4

Results for Cc1ccccc1S(=O)(=O)N1C[C@@H](O)COC[C@@H]2O[C@@H](CC(=O)N3CCN(C)CC3)CC[C@H]21 ?
ARNT TACC3 PPI: -0.9

Results for Cc1occc1C(=O)NNC(=O)Nc1ccc(Cl)c(Cl)c1 ?
ARNT TACC3 PPI: -1.2; Rin1-Abl PPI inh: 0.9; sPLA2-III inh: 6.0; AI-2 QS modul: -86.3*; JMH597 growth: 15.8; BB721 lum counter: 93.4*; BB721 growth rt: 5.3; JMH597 AI-2 mod: 93.8*

Results for CC1(C)CC(=O)C=C(Nc2cc(-c3ccccc3)[nH]n2)C1 ?
ARNT TACC3 PPI: -11.3; Rin1-Abl PPI inh: -4.5; sPLA2-III inh: 2.9; AI-2 QS modul: -79.0*; JMH597 growth: -0.4; BB721 lum counter: 89.6*; BB721 growth rt: -11.8; JMH597 AI-2 mod: 94.1*

How did CCc1cnc(N2[C@@H](C#N)[C@@H](c3ccc(C4=CCCC4)cc3)[C@@H]2CO)s1 do in these assays?
ARNT TACC3 PPI: 2.4

How did O=C(/C=C/c1ccc(F)cc1)NCCC1=CCCCC1 do in these assays?
ARNT TACC3 PPI: -1.0; Rin1-Abl PPI inh: -5.4; sPLA2-III inh: -16.0; AI-2 QS modul: -88.9*; JMH597 growth: inconclusive; BB721 lum counter: 97.1*; BB721 growth rt: 25.3; JMH597 AI-2 mod: 98.4*

Results for Cc1ccnc2c1ccc1cccnc12 ?
ARNT TACC3 PPI: 63.2*; Rin1-Abl PPI inh: -13.0; sPLA2-III inh: 4.9

How did NN=C1c2cc([N+](=O)[O-])ccc2-c2ccc([N+](=O)[O-])cc21 do in these assays?
AI-2 QS modul: -1.1

What do the screens show for `O=C(NCC[C@@H]1CC[C@@H](NC(=O)C2CCC2)[C@H](CO)O1)Nc1ccc(Cl)cc1`?
ARNT TACC3 PPI: 4.5

Results for COc1ccc2cc(C(=O)C3CCCN(C(=O)c4cccnc4)C3)ccc2c1 (stereo not drawn) ?
ARNT TACC3 PPI: 5.5; Rin1-Abl PPI inh: -11.9; sPLA2-III inh: -5.7; AI-2 QS modul: 13.6

How did Cc1ccc(C(=O)Nn2cnc3ccccc3c2=O)cc1C do in these assays?
ARNT TACC3 PPI: 2.1; Rin1-Abl PPI inh: 3.4; sPLA2-III inh: 0.0; AI-2 QS modul: -63.7

Results for CN(C)C(=O)C[C@@H]1CC[C@H]2[C@@H](COc3ccc(NC(=O)C4CCOCC4)cc3C(=O)N2C)O1 ?
ARNT TACC3 PPI: -14.4

What do the screens show for `Cc1noc(C)c1S(=O)(=O)N(C)C[C@@H]1Oc2c(NS(=O)(=O)c3cn(C)cn3)cccc2C(=O)N([C@@H](C)CO)C[C@@H]1C`?
ARNT TACC3 PPI: -1.7

What do the screens show for `S=c1[nH]nc(-c2ccccn2)n1/N=C/c1ccc(Cl)cc1`?
ARNT TACC3 PPI: 76.9*; Rin1-Abl PPI inh: -1.0; sPLA2-III inh: 11.9; AI-2 QS modul: 19.2

How did CCCC(=O)Nc1ccc2c(c1)C(=O)N(C)C[C@@H](OC)[C@@H](C)CN(Cc1ccc(-c3ccccn3)cc1)[C@H](C)CO2 do in these assays?
ARNT TACC3 PPI: 0.2

How did S=c1[nH]nc(-c2ccccn2)n1/N=C/c1ccccc1 do in these assays?
ARNT TACC3 PPI: 56.7*; Rin1-Abl PPI inh: -3.8; sPLA2-III inh: 17.6; AI-2 QS modul: 11.9

What do the screens show for `C[C@H](CO)N1C[C@H](C)[C@H](CN(C)CC2CCOCC2)Oc2cc(Br)ccc2S1(=O)=O`?
ARNT TACC3 PPI: 7.6

How did Cc1nc(S(=O)(=O)N2CCN(Cc3ccc(OCCO)cc3)CC2)cn1C do in these assays?
ARNT TACC3 PPI: -6.2

What do the screens show for `CCNC(=O)C[C@H]1C=C[C@H](NC(=O)NC2CCCCC2)[C@@H](CO)O1`?
ARNT TACC3 PPI: -3.7

How did O=C(Nc1cccc(C(F)(F)F)c1)C1CCN(S(=O)(=O)c2cccnc2)CC1 do in these assays?
ARNT TACC3 PPI: -1.4; Rin1-Abl PPI inh: -1.1; sPLA2-III inh: -7.0; AI-2 QS modul: -83.1*; JMH597 growth: -29.3; BB721 lum counter: 91.8*; BB721 growth rt: 27.6; JMH597 AI-2 mod: 94.0*

Results for O=C(Nc1ccc(Nc2ccccc2)cc1)c1ccccc1 ?
sPLA2-III inh: 5.7; AI-2 QS modul: -90.6*; JMH597 growth: 38.4; BB721 lum counter: 94.9*; BB721 growth rt: 11.9; JMH597 AI-2 mod: 96.3*

What do the screens show for `CN(C)S(=O)(=O)c1ccc(Oc2ccccc2)cc1`?
ARNT TACC3 PPI: 0.4; Rin1-Abl PPI inh: -0.6; sPLA2-III inh: -3.2; AI-2 QS modul: -92.8*; JMH597 growth: -8.1; BB721 lum counter: 83.7*; BB721 growth rt: -56.0; JMH597 AI-2 mod: 99.0*

How did CCSc1nnc(NC(=O)CSc2nncc(=O)n2N)s1 do in these assays?
ARNT TACC3 PPI: 70.0*; Rin1-Abl PPI inh: 4.7; sPLA2-III inh: -2.0; AI-2 QS modul: -42.5

How did O=C(CO/N=C/c1ccc2c(c1)OCO2)Nc1cccc(Br)c1 do in these assays?
ARNT TACC3 PPI: -2.6; Rin1-Abl PPI inh: -1.8; sPLA2-III inh: -19.1; AI-2 QS modul: -88.8*; JMH597 growth: 13.4; BB721 lum counter: 97.9*; BB721 growth rt: 28.8; JMH597 AI-2 mod: 98.1*

Results for Cc1cccc(NC(=O)CCc2ccccc2)c1 ?
ARNT TACC3 PPI: -5.6; Rin1-Abl PPI inh: -1.5; sPLA2-III inh: 6.1; AI-2 QS modul: -84.9*

Screening data: PubChem BioAssay, several laboratories
